PNC assembly inh = High Content Assay for Compounds that inhibit the Assembly of the Perinucleolar Compartment | PC3M PTB-GFP, PNC prevalence imaging, 16 h; hits give low values | activity change (PNC), negative = inhibition, % at 10 µM | actives 3.1% (n = 140,000);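 active means readout at or below -70, meaning at least 70% loss of cells showing the perinucleolar compartment, a nuclear body marking cancer cells; inconclusive means readout between -30 and a set limit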;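 further: plate controls were DMSO wells for no effect and camptothecin positive control wells for full effect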
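Read-out is percentage of cells bearing a perinucleolar compartment, from automated 20x imaging of fixed, Hoechst-stained PC3M PTB-GFP cells. Cells were seeded 4 h, then exposed 16 h to compound (23 nl of library stock) in duplicate plates.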
ALDH1A1 block = qHTS Assay for Inhibitors of Aldehyde Dehydrogenase 1 (ALDH1A1) | Potency, µM (titrated, usually from 75.3 µM), for the others: at the highest dose activity, negative = inhibition, usual class: inhibitors | AID 1030, 2008 | Aldehyde dehydrogenase 1A1 (Homo sapiens), P00352 | actives 7.3% (n = 220,000) | Purified ALDH1A1, NADH fluorescence, propionaldehyde substrate; active means well fitted inhibition curve with a large enough effect, not every such curve was filed as active; inconclusive means small, poorly fitted or top-dose-only effect, or another doubt; inactive means no such curve, though single readings can be large or run the other way;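 further: potency means the concentration at half of the fitted maximal effect; plate controls were no enzyme wells and a reference inhibitor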
Target sequence (P00352 whole entry, looked up): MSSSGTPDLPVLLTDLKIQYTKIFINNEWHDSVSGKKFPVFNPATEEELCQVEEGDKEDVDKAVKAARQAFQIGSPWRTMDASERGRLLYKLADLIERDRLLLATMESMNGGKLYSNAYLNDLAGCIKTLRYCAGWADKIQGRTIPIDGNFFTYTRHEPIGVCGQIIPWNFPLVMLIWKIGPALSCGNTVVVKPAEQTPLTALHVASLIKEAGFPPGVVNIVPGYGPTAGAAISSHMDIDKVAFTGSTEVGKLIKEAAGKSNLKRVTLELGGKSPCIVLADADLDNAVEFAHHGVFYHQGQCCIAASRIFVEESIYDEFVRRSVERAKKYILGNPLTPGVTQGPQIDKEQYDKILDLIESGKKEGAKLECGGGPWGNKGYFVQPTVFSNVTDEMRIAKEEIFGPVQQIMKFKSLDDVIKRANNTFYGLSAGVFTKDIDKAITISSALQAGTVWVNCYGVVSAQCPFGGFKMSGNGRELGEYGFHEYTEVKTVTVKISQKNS
RGS12 GoLoco inh = qHTS Assay for Inhibitors of RGS12 GoLoco Motif Activity (Red Fluorophore). Potency, µM (top dose mostly 61.6 µM), for the others: at the top dose activity, negative = inhibition, most hits filed as inhibitors. Gai1:RGS12 GoLoco peptide FP, rhodamine, 10 min. actives 0.44% (n = 230,000); active means well fitted inhibition curve with a large enough effect, not every such curve was filed as active; inactive means no such curve, though single readings can be large or run the other way; further: potency means the concentration at half of the fitted maximal effect; on the % scale 0 is the no-effect control and ±100 the full control effect; nearly all actives have a fitted effect of over 30% in size
HTT cytoprotect = qHTS Multiplex Assay to Identify Dual Action Probes in a Cell Model of Huntington: Cytoprotection (ATP); PC12 HTT-Q103 induced, cytoprotection, ATP luminescence, 40 h; Potency, µM (doses to about 56.4 µM), without a hit: cytoprotection (ATP increase), hits mostly activators; actives 0.14% (n = 230,000); AID 1471, 2008; further: potency means the concentration at half of the fitted maximal effect; % of control where 0% means no effect; nearly all actives have a fitted effect of over 45% in size
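Rat PC12, Q103 Htt exon1-GFP fusion, ecdysone promoter; tebufenozide inducer 100 nM final; compound titration; qHTS, 1500 cells/well; ATPlite luminescent read.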
HPGD inh = qHTS Assay for Inhibitors of HPGD (15-Hydroxyprostaglandin Dehydrogenase) | Potency, µM, inactives show at the top dose activity change, negative = inhibition, actives largely listed as inhibitors | purified HPGD, NADH fluorescence kinetic, PGE2 substrate | actives 4.3% (n = 150,000); active means well fitted inhibition curve with a large enough effect, not every such curve was filed as active; inconclusive means small, poorly fitted or top-dose-only effect, or another doubt; inactive means no such curve, though single readings can be large or run the other way; further: potency means the concentration at half of the fitted maximal effect; on the % scale 0 is the no-effect control and ±100 the full control effect
Target sequence (P15428 whole entry, looked up): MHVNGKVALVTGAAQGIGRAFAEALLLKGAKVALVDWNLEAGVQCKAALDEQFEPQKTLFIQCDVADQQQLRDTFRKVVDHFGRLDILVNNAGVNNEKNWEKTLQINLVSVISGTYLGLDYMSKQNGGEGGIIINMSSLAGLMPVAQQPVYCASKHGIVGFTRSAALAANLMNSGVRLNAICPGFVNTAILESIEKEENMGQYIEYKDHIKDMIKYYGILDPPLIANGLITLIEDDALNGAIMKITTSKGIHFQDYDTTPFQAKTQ
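20 nM HPGD preincubated 15 min at room temperature with compound in 50 mM Tris-HCl pH 8, 0.01% Tween 20. Started with 1 mM NAD+ and 30 uM prostaglandin E2; NADH fluorescence (360/450 nm) read 5 times over 30-s intervals, last minus first.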
HttQ103 aggreg = qHTS Multiplex Assay to Identify Dual Action Probes in a Cell Model of Huntington: Aggregate Formation (GFP). PC12 HttQ103-GFP aggregates, Acumen cytometry, 40 h. Potency, µM (series often up to 46.1 µM), for the others: at the highest dose activity change, negative = inhibition, most hits filed as inhibitors. actives 1.1% (n = 220,000); further: potency means the concentration at half of the fitted maximal effect; on the % scale 0 is the no-effect control and ±100 the full control effect; nearly all actives have a fitted effect of over 60% in size
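Multiplexed with ATP-based cell death, this channel scores GFP aggregates in PC12 cells expressing inducible HTTex1-Q103-GFP. Induction used 100 nM tebufenozide; compounds were tested in concentration series.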
Numbers without * were called inactive; ? = inconclusive; . = no result shown; [ ] = another dose, or the depositor's remark. This is a sample that favours compounds with a hit; in the whole collection about 11% have one here. Unless noted, the call rests on the fitted dose curve; in most records, active means well fitted curve in the direction sought with a large enough effect; inconclusive means small, poorly fitted or top-dose-only effect, or another doubt; inactive means no such curve, though single readings can be large; an effect the other way counts as inactive or inconclusive.

SMILES | PNC assembly inh | ALDH1A1 block | RGS12 GoLoco inh | HTT cytoprotect | HPGD inh | HttQ103 aggreg
COc1ccc2c(C)cc(SCC(=O)NCCN3C(=O)CSC3=O)nc2c1 | ? | ? | . | -7%[10 µM] | . | 20%
Cc1cccc2c1c1ccc3c(c1n2C)C(=O)C=CC3=O | . | 0.32µM* | -24% | -20%[10 µM] | . | -12%[9.22 µM]
NC(=O)CSc1nnc(-c2ccccn2)n1N | . | . | -2% | 2%[10 µM] | . | -16%[9.22 µM]
O=C(CSc1nnc(-c2ccncc2)o1)Nc1ccccc1Cl | -90* | -5% | 8% | 2%[0.074 µM] | -8% | 5%
O=C(Nc1ccccc1)Nc1ccc2snnc2c1 | ? | ? | 9% | -14%[10 µM] | -10% | 11µM*
CC(=O)c1cccc(CN2CCCC(C(=O)c3ccc4c(c3)OCO4)C2)c1 (stereo not drawn) | . | 28µM* | 12% | 5%[10 µM] | . | 14%[9.22 µM]
COc1ccc(OC)c(S(=O)(=O)N2CCC(C(=O)N3CCN(Cc4ccccc4)CC3)CC2)c1 | -80* | ? | 6% | 15% | -3% | -28%
CC(=O)c1c(C(C)=O)c(C)n(-c2ccc(O)cc2)c1C | 13 | 9% | -11% | -20% | -6% | -2%
CC1CCc2c(sc(NC(=O)CCCn3cnc([N+](=O)[O-])n3)c2C(N)=O)C1 (stereo not drawn) | . | -13% | 12% | -19% | . | 1%
Cc1cc(-c2nnc(SCC(=O)Nc3ccccc3C(F)(F)F)o2)c(C)n1-c1ccccc1 | 31 | 11µM* | 10% | -52% | -15% | ?
Cc1nn(-c2ccccc2)c(N)c1Sc1ccc([N+](=O)[O-])cc1 | ? | 1.4µM* | 16% | 33%[10 µM] | 20µM* | -4%
COc1ccccc1N(CC(O)COc1ccccc1C)S(=O)(=O)c1ccccc1 (stereo not drawn) | ? | -8% | 1% | ? | -14% | -9%
CCOC(=O)C1=C(C)OC2(O)c3ccccc3C(=O)C12O (stereo not drawn) | . | . | 4% | 6%[10 µM] | . | -7%[9.22 µM]
Cc1ccc(N(CCCCN2C(=O)c3ccccc3C2=O)C(=O)c2ccc(Cl)s2)cc1 | -3 | 4% | 3% | -11%[10 µM] | -8% | -1%
Cc1cc(Cc2cc(C)c(N)cc2C)c(C)cc1N | . | 22µM* | -10% | -8% | . | 16%
COc1ccc(NC(=O)CSc2ccc3nnc(-c4cccnc4)n3n2)c(OC)c1 | . | 40µM* | 51% | 0% | . | -10%
COc1ccc(-c2n[nH]c(=S)n2/N=C/C=C/c2ccccc2OC)cc1 | 50 | 1% | 10% | -31%[10 µM] | 1.3µM* | 22%
CCCCCCCC/C=C\CCCCCCCC(=O)NCCCC(=O)O | . | 10% | 4% | -2% | -1% | .
CN(C)/C=N/C(=S)Nc1ccc(Br)cc1F | 23 | 22µM* | 2% | 13% | -30% | 13%
COC(=O)[C@@H]1CC[C@H](C)[C@@H](c2ccc(C)cc2)N1C(=O)c1ccc(/C=N\O[C@@H](C)CN2CCCCc3nc(C)c(C)cc32)cc1 | . | 14%[13.5 µM] | . | 12%[10 µM] | . | .
O=C(O)CC1(CC(=O)NCc2csc(-c3cccs3)n2)CCCCC1 | . | ? | -6% | 7%[10 µM] | . | 2%[9.22 µM]
O=C(O)c1cc(=O)c2ccccc2[nH]1 | . | -5% | 0% | -17%[1.9 µM] | -27% | .
O=C(NCCN1CCOCC1)c1cc2sccc2n1Cc1ccc(Cl)cc1 | ? | ? | 12% | -3%[10 µM] | 16µM* | 32%
COC(=O)c1sc(NC(=S)NC(=O)c2ccccc2)nc1C | -88* | -6% | 0% | 1%[10 µM] | -7% | 3%
COc1ccc(CC(=O)Nc2ccc(-c3ccc4nnc(C)n4n3)cc2)cc1OC | . | 2% | 9% | -62% | . | 31%
SMILES | PNC assembly inh | ALDH1A1 block | RGS12 GoLoco inh | HTT cytoprotect | HPGD inh | HttQ103 aggreg
CCn1c(C)cc(/C=C2/NC(=O)N(Cc3ccccc3F)C2=O)c1C | -4 | 1.8µM* | 9% | . | ? | 7%
CC(=O)Nc1cccc(C(=O)N/N=C/c2cccnc2)c1 | . | 6% | -4% | -89% | . | -1%
O=S(=O)(CCSc1nc2ccccc2o1)Cc1ccccc1 | ? | 20µM* | 6% | -1%[0.074 µM] | -14% | 12%
CSc1cccc(NC(=S)N2CCC(N(C)C3CCCCC3C)CC2)c1 (stereo not drawn) | . | -8% | 3% | 0% | . | -2%
Nc1nnc(-c2ccc(F)cc2)s1 | 18 | -9% | 8% | -3% | -17% | -2%
COc1ccc(C(=O)[C@H]2[C@H]3[C@@H](C(=O)[C@@H]4OC[C@H]3O4)[C@H]3C=Cc4ccccc4N32)c(OC)c1 | . | . | . | -3% | . | .
CC(C)CNC1=C(C(=S)Nc2ccccc2)C(=O)CC(C)(C)C1 | 14 | ? | -2% | 3%[10 µM] | 0% | -8%
CCn1c(SCC(=O)c2ccc(Br)cc2)nnc1C(C)NC(=O)Cc1ccc(OC)cc1 (stereo not drawn) | 15 | 8% | 12% | 4% | -10% | 4%[9.22 µM]
CC(NC(=O)COc1cccc(Br)c1)C(=O)O (stereo not drawn) | 26 | -10% | . | -27% | . | -5%
NC(=O)SCC(=O)Nc1ccc(Cl)cc1 | -23 | ? | 8% | -7% | 4.5µM* | 17%
COc1ccc(C(=O)N/N=C(\Cc2ncc[nH]2)c2ccccc2)cc1 | . | ? | 3% | -54% | . | ?
O=C(N/N=C/c1cccs1)c1cc(-c2cccc3ccccc23)n[nH]1 | 13 | -1% | 4% | 2%[10 µM] | 25µM* | ?
CC(C)(C)Nc1nc(N2CCCC2)nc(N2CCCC2)n1 | ? | 0.5µM* | 2% | -44% | -6% | 9%
CCOn1c(=O)c(-c2cccc3ccccc23)[n+]([O-])c2ccccc21 | . | 22µM* | 19% | -28% | . | -1%[9.22 µM]

From PubChem BioAssay
